Rows were chosen to be rich in hits. Some 2.6% of all compounds tested hit in one or more screens of this group.
Cruzain inh noDet = inhibitors of Trypanosoma cruzi cruzain without detergent; P25779; purified cruzain, Z-FR-AMC fluorescence, no detergent; Potency, µM, actives largely listed as inhibitors; 200,000 tested, 2.3% active; further: nearly all actives have a fitted effect of over 40% in size
Target sequence (P25779 123-467 limits assumed): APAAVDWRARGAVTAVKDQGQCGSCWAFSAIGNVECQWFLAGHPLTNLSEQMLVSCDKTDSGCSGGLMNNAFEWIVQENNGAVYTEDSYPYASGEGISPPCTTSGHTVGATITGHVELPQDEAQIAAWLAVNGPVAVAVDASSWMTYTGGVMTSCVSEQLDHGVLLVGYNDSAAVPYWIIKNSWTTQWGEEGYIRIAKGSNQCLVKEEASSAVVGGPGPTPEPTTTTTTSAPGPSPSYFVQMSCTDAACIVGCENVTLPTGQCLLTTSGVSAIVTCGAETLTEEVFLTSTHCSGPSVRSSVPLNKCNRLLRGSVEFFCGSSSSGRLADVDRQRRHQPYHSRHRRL
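Purified cruzain at 1.5 nM, pre-incubated 15 min with compound at room temperature in 100 mM sodium acetate pH 5.5, 5 mM DTT, 0.00005% Triton X-100. Reaction started with 2 uM Z-FR-AMC; AMC fluorescence increase over 60 s gives rate.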
Cruzain Triton = inhibitors of Trypanosoma cruzi cruzain with detergent; P25779; purified cruzain, Z-FR-AMC fluorescence, 0.01% Triton; Potency, µM, hits mostly inhibitors; 200,000 tested, 0.43% active; AID 1478; further: nearly all actives have a fitted effect of over 40% in size
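Detergent-containing run (0.01% Triton X-100) in acetate buffer pH 5.5 with 5 mM DTT: enzyme at 1.5 nM final, 15 min compound preincubation at room temperature, then 2 uM Z-FR-AMC substrate. Activity taken as 60 s fluorescence increase at 360/450 nm.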
Papain inh = blocks papain protease activity, flagging nonselective cruzain hits; Potency, µM, actives largely listed as inhibitors; purified papain, Z-FR-AMC fluorescence cleavage; 410 tested, 41% active; shares compounds with Cruzain Triton; AID 2161; further: nearly all actives have a fitted effect of over 35% in size
Large screens that a line does not name were inactive (follow-up assays come after a bar, where shown); ! = not confirmed by another sample. The call rests on the fitted dose curve; in most records, active means well fitted curve in the direction sought with a large enough effect; inconclusive means small, poorly fitted or top-dose-only effect, or another doubt; inactive means no such curve, though single readings can be large; an effect the other way counts as inactive or inconclusive.

Cc1cc(C)c(-c2csc(Cc3nc(-c4cc5ccccc5oc4=O)cs3)n2)cc1C	Cruzain inh noDet 10µM
COc1ccc(OCCCn2c(CCNC(=O)C3CCCCC3)nc3ccccc32)cc1	none (no result: Cruzain inh noDet, Cruzain Triton) | Papain inh inactive
N#Cc1nc(-c2cccs2)oc1N1CCOCC1	Cruzain inh noDet inconclusive, Cruzain Triton 25µM | Papain inh 16µM
O=c1c(-c2ccc(Cl)cc2)nc2cnc(N3CCOCC3)nc2n1CCc1ccccc1	none
CCCCCc1ccc(-c2ccc(C(=O)Oc3ccc(C(=O)OC)cc3)cc2)nc1	none
COc1ccc(C(=O)N/N=C/c2ccc(OC(=O)c3cccs3)cc2)cc1	Cruzain inh noDet inconclusive
COc1ccc(OC(C)C(=O)NCc2nc(-c3cccc(C)c3)no2)cc1 (stereo not drawn)	none
CCOC(=O)N1CCN(Cc2nc3cc(NC(=O)c4cccc(C)c4)ccc3n2C(C)C)CC1	Cruzain inh noDet inconclusive
Cc1ccc(C(=O)Oc2cc(-c3ccc4c(c3)OCO4)cc(=O)c3c(C)oc(C)c23)cc1	Cruzain inh noDet inconclusive
Clc1ccccc1-c1nn2c(-c3cc(-c4ccccc4)n[nH]3)nnc2s1	none (no result: Cruzain inh noDet, Cruzain Triton) | Papain inh inactive
COc1ccc(NC(=O)CC2C(=O)N(c3ccc(C)cc3)C(=O)N2Cc2cccnc2)cc1 (stereo not drawn)	none
COc1ccc(NC(=O)Cc2csc(C)n2)cc1	none
COc1ccc(/C=C(/CC(=O)Nc2ccccc2)c2nc3ccccc3s2)cc1	Cruzain inh noDet inconclusive
Cc1cc(C)cc(NC(=O)C(NS(=O)(=O)c2cccc3nsnc23)c2ccccc2)c1 (stereo not drawn)	none
CC1=C(c2ccc(Cl)cc2)S(=O)(=O)NC1=NCCCN1CCN(c2cc(C)ccc2C)CC1	none
COc1cc(NC(=O)COc2cccc(OC)c2)cc(OC)c1	none
COC(=O)c1cc(-c2ccc(Br)cc2)on1	none
CSCCC(NC(=O)c1ccc(Cl)cc1)C(=O)OCC(=O)Nc1cc(Cl)ccc1C#N (stereo not drawn)	Cruzain Triton 25µM
Cc1cc(C(=O)CSc2nc3ccccc3[nH]2)c(C)n1Cc1ccco1	Cruzain inh noDet 25µM
COc1ccc(S(=O)(=O)N2CCC(C(=O)Nc3ccc(Oc4ccccc4)cc3)CC2)cc1OC	none
CSc1nc(N(CCO)CCO)c2sc3nc(-c4ccco4)c4c(c3c2n1)CCC4	Cruzain inh noDet 3.2µM, Cruzain Triton 10µM | Papain inh 13µM
CCCCOC(=O)c1ccc(NC(=O)C2(c3cccs3)CCOCC2)cc1	Cruzain inh noDet inconclusive
O=C(Nc1ccc(-c2nc3ccccc3o2)c(O)c1)c1ccccc1	none
O=C(c1ccc(S(=O)(=O)N2CCCCC2)cc1)c1nnc(-c2ccc(Cl)cc2)o1	none
COCCn1c(=O)c(-c2ccc(Cl)cc2)nc2cncnc21	none
Cc1cccc(CCNC(=O)c2cc3c(s2)-c2c(C)cccc2OC3)c1	Cruzain Triton inconclusive
CC1CC2(C)Oc3ccccc3C3OCC1(COC(=O)Nc1ccccc1)C(C)C32 (stereo not drawn)	none
COc1ccccc1OCCn1c(CCNC(=O)C2CCCCC2)nc2ccccc21	none (no result: Cruzain inh noDet, Cruzain Triton) | Papain inh inactive
COc1ccc(-c2c3c(nc4sc5c(=O)[nH]c(C)nc5c24)CCC3)cc1	none
O=C(Nc1nc(-c2cccnc2)cs1)c1ccc(S(=O)(=O)N2CCOCC2)cc1	none
COc1cccc(OCC(=O)NNC(=O)c2ccc(-c3ccccc3)cc2)c1	Cruzain inh noDet 25µM
COc1ccc(NC(=O)C2C3CCC4C(CCC32)C4(Cl)Cl)cc1 (stereo not drawn)	Cruzain inh noDet 25.1µM
CCOC(=O)c1nc(NCc2ccc(Cl)cc2)c2c(C)noc2n1	none
CCCn1c(=N)c(C(=O)NCc2cccnc2)cc2c(=O)n3cccc(C)c3nc21	none
Cc1ccc(C(=O)Nc2ccc3oc(-c4ccncc4)nc3c2)c(Cl)c1	none
CCc1ccccc1NC(=O)c1ccc2c(c1)N(Cc1cccc(Cl)c1)C(=O)c1ccccc1S2(=O)=O	Cruzain inh noDet 15.8µM
O=C(NCCc1ccccc1)c1ccc(=O)oc1	none
O=c1c2c3c(sc2n(Cc2ccccc2F)c(=O)n1-c1ccc(Cl)cc1)CCCC3	none
COc1ccc(-c2ccc3c(N)c(C(=O)NCc4ccc(C)cc4)sc3n2)cc1	Cruzain inh noDet 16µM, Cruzain Triton 13µM
CNc1nnc(-c2cc3cc(Cl)ccc3oc2=O)s1	none
N#Cc1nc(N2CCCC2)nc(N(c2ccccc2)c2ccccc2)n1	none (no result: Cruzain inh noDet, Cruzain Triton) | Papain inh 2µM
COc1ccc(C2C(C(=O)Nc3ccc(C)cc3C)=C(C)Nc3nc(SCc4cccc(C)c4)nn32)c(OC)c1 (stereo not drawn)	none
Nc1[nH]c(=S)[nH]c(=O)c1N=Nc1c(Br)cc(S(N)(=O)=O)cc1Br	none
COc1ccc(-c2cc(C(=O)Nc3c(C)nn(Cc4ccc(F)cc4)c3C)no2)cc1OC	Cruzain inh noDet inconclusive
COc1ccc(S(=O)(=O)c2cnc3ccc(Cl)cc3c2N2CCCCC2C)cc1 (stereo not drawn)	none

Source: PubChem (National Center for Advancing Translational Sciences (NCATS))
